Here are results for 71 compounds from PubChem BioAssay AID430 (Sanford-Burnham Center for Chemical Genomics, 2006).

Structures are written as SMILES. Screen size: about 63,000 compounds; about 1,100 (1.7%) were called active. Shown is part of a subset that was picked to be rich in actives. Potency and affinity values are given separately. Values without a mark were called inactive. Cut-off read from the data, not from the text of the source: active = cytotoxicity above about 50%; inactive = the rest.

The test is described as follows: HPDE-C7 pancreatic duct cell viability loss – fluorescence, HTS (AID 430).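 Note: cells exposed to compound for 48 hours before viability readout; 0% = vehicle and 100% = reference cytotoxic drug.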 Particulars: HPDE-C7 pancreatic duct cells viability, at 10 µM, active compounds read high.
Consider `O=c1c2c3nc4ccccc4nc3n(-c3ccc4c(c3)OCCO4)c2ncn1CC1CCCO1` (stereo unspecified), for which the cytotoxicity was 0.3%.
Then `CCOC(=O)C1CCN(Cc2ccc(O)c3ncccc23)CC1`, with 60.3% (active); and `CCOC(=O)C1=C(C)NC(=O)NC1/C(C)=C/c1ccccc1` (stereo unspecified), with -16%.
Then `O=C(C1CCN(S(=O)(=O)c2cccc3cccnc23)CC1)N1CCCC1`, with -7.2%; and `CCC(C)[C@@H](NC(=O)OC(C)(C)C)c1nnc(S(=O)(=O)Cc2cccc(C)c2)o1` (stereo partly specified), with 5.7%.
The result for `CCOC(=O)Cc1cc(=O)n(-c2nc3ccccc3s2)[nH]1` reads 75.9% (active); that for `Cc1ccc2[nH]c(=O)c(CN(Cc3ccccc3)Cc3nnnn3C3CCCC3)cc2c1`, 39.3%.
As to `CC(C)(C)SCCNS(=O)(=O)c1ccc(F)cc1`, the cytotoxicity is 5.7%.
Then `Nc1nc(NC(=O)c2ccco2)nn1-c1ccccc1`, with 2%; and `COc1cccc(Oc2cn[nH]c2-c2ccc(OC)cc2O)c1`, with 72.7% (active); and `C=CCn1c(SCC(=O)NC(=O)NCc2ccco2)nc2sc(CC)cc2c1=O`, with 57.6% (active).
Then `CC(NC(=O)c1cc2c(=O)n(C)c3ccccc3c2n1C)c1ccc2c(c1)OCCO2` (stereo unspecified), with 38.8%; and `O=C(Nn1cnnc1)c1cc(-c2ccccn2)nc2ccccc12`, with 2.7%; and `CCNC(=O)C1CC(=O)N(Cc2ccc3c(c2)OCO3)C(=Nc2ccc(F)cc2)S1` (stereo unspecified), with 50.6% (active).
Then `CCOc1cccc(-n2nnnc2-c2ccc(OC)cc2)c1`, with 56.8% (active).
As to `O=C(COc1ccccc1)N1CCN(c2ncnc3c2cnn3-c2ccccc2)CC1`, the cytotoxicity was -0.4%.
With `O=C(CSc1nnc(-c2ccccc2)o1)n1c2c(c3ccccc31)CCCC2`, the cytotoxicity was 53.3% (active).
The result for `COc1ccc(NC(C)=O)cc1NC(=O)CSc1nnc(-c2cccnc2)n1C` reads -13.3%; that for `CC1(C)CC(=O)C(C=NC2CCCCC2)=C(O)C1`, -6.9%; that for `O=C(NCC1CCCO1)c1sc(=S)n2c1[nH]c(=O)c1ccc(C(=O)N3CCCCC3)cc12` (stereo unspecified), -5.8%.
Then `c1coc(CNc2ncnc3sc4c(c23)CCCCC4)c1`, with -10.2%; and `Cc1ccc(Nc2cc(C)nc3nc(C)nn23)c(C)c1`, with -12.6%; and `C/C=C/c1ccc(OC)c(OC(C)=O)c1`, with -5.1%.
The result for `O=C(COC(=O)C1(c2ccccc2F)CCCC1)NC1CCS(=O)(=O)C1` (stereo unspecified) reads -14.8%; that for `O=C(CCN1CCc2ccccc21)c1ccc2c(c1)OCCO2`, 1.9%.
For the compound `CCC(NC(=O)Nc1nccs1)(C(F)(F)F)C(F)(F)F`, the cytotoxicity was -7%.
The result for `O=C(Nc1ccc(N2CCN(C(=O)c3ccccc3)CC2)cc1)c1ccc(Br)o1` reads -3.2%.
With `COc1ccc2nc(NC(=O)c3ccc4ncsc4c3)sc2c1`, the cytotoxicity is 0.5%.
The result for `CCCCCCCC(=O)OCC(=O)[C@@]1(O)CC[C@H]2[C@@H]3CCC4=CC(=O)CC[C@]4(C)[C@H]3[C@@H](O)C[C@@]21C` reads -1.9%; that for `Cc1nc(-c2ccccc2)cc(N2CCCC2)n1`, -14.7%; that for `CCOC(=O)c1oc2ccc(S(=O)(=O)N3CCC(C)CC3)cc2c1C`, 16.8%.
For the compound `Cc1ccc2c(COn3nnc4ccc(S(=O)(=O)N(C)C)cc43)cc(=O)oc2c1C`, the cytotoxicity is -2.2%.
The result for `C1=C(CCNc2ncnc3nc[nH]c23)CCCC1` reads 0%; that for `CC(NC(=O)c1ccc(CS(=O)(=O)Cc2ccccc2F)o1)c1ccc2c(c1)OCCO2` (stereo unspecified), -10.6%; that for `O=C(CCNS(=O)(=O)c1cccs1)Nc1ccccc1F`, -34.3%.
For `N#C/C(C(=O)NCc1ccccc1)=C1\SC(CCO)C(=O)N1c1ccccc1` (stereo unspecified), the cytotoxicity was 10.7%.
For the compound `CCOC(=O)c1ccccc1NC(=O)c1cccs1`, the cytotoxicity was -6%.
In the case of `CCc1cccc(Nc2cc(C)nc3ncnn23)c1`, the cytotoxicity is -0.8%.
Then `Oc1ccc(CNc2ccccc2)c2cccnc12`, with 34.7%.
The result for `COc1ccc(N2CCN(Cc3cc(=O)oc4ccc(Cl)cc34)CC2)cc1` reads -1.8%; that for `COc1ccc(O)c(-c2[nH]ncc2C(=O)c2ccccc2C)c1`, -8.4%.
For the compound `Cc1c(C#N)c(SCC(N)=O)nc2c1CCCC2`, the cytotoxicity is -21%.
The result for `COc1ccc(NC(=O)CC2CCCCC2)cc1OC` reads -11.1%; that for `COCCCNC(=O)c1ccc(N2CCCC2)c(NS(=O)(=O)c2ccc(C)cc2)c1`, -13.4%; that for `O=c1cc(-c2ccccc2)[nH]n1-c1nc2ccccc2s1`, 61.9% (active).
Then `COCCCNC(=O)c1c(N)n(/N=C/c2cccnc2)c2nc3ccccc3nc12`, with 33.1%; and `COc1ccc(CN(C)C2CCCCC2)cc1`, with 12.6%; and `O=c1oc2ccccc2n1CSc1nc2ccccc2s1`, with -4%.
On to `CCc1oc2ccccc2c1C(=O)CCN1CCCCC1`, for which the cytotoxicity was -17.7%.
The result for `CCOC(=O)CSC1=C(C#N)C(c2ccc(Cl)cc2)CC(=O)N1` (stereo unspecified) reads -16%; that for `CC1(C)Cc2nc3oc4c(=S)nc[nH]c4c3cc2CO1`, -4.7%.
Then `O=C(Nc1nnc(-c2ccccc2)o1)Nc1ccccc1Cl`, with 22.1%; and `C=CCn1c(=O)c(C(=O)Nc2nnc(C)s2)c(O)c2ccccc21`, with 7.8%.
Then `COC(=O)c1ccc(C)c(NS(=O)(=O)c2ccc(OC)cc2)c1`, with 68% (active); and `CCn1c(SCC(=O)c2cc(OC)ccc2OC)nnc1-c1ccncc1`, with 6.4%.
`CCCCNc1ncnc2c1cnn2-c1ccc(Cl)cc1`: the cytotoxicity is 72.3% (active).
`Nc1c(C(=O)NC2CCCC2)sc2nc(-c3cccs3)ccc12`: the cytotoxicity is 10.5%.
The result for `O=C1C(c2ccncc2)=C(O)c2ccccc21` reads -1.4%; that for `CCC(=O)Nc1ccc(OC)cc1OC`, -0.9%; that for `c1ccc(N2CCOCC2)c(Nc2nc3ccccc3n3cnnc23)c1`, -9.9%.
As for `CC(C)(C)C1CCC2(CC1)C(C#N)=C(SCC(=O)NC1CCCCC1)NC(=O)C2C#N` (stereo unspecified), the cytotoxicity was 58.7% (active).
Turning to `CCOC(=O)CC(=O)CSc1nc(N)c(C#N)c(-c2ccc(Cl)cc2)c1C#N`, the cytotoxicity was 54.7% (active).
As for `CC1(N2CCCCC2)CC2(O)C(=[N+]1[O-])CCC/C2=N\O` (stereo unspecified), the cytotoxicity is -1.5%.
In the case of `CC1(N2CCOCC2)CC2(O)C(=[N+]1[O-])CCc1c2no[n+]1[O-]` (stereo unspecified), the cytotoxicity was 60.2% (active).
The result for `CCCCN(C)CCCNC(=O)c1ccc2c(c1)NC(=O)C(N1CCOCC1)S2` (stereo unspecified) reads 2.3%; that for `COC(=O)c1cc(-c2ccc3c(c2)OCO3)nc2ccccc12`, -9.6%; that for `CCC(=O)Nc1cc(C(=O)NCC2CCCN2CC)c(OC)cc1N(C)C` (stereo unspecified), -2.6%.
The result for `O=C(CSc1nnc(-c2cccnc2)n1Cc1ccco1)c1ccccc1` reads -18.2%.
Then `CCOc1ccccc1NC(=O)CSc1nccn1-c1ccccc1`, with -12.5%.
As for `O=C(O)c1[nH]c2ccc(Cl)cc2c1CC(=O)N1CCN(c2ccccc2)CC1`, the cytotoxicity was 5.3%.
The result for `N#CC(c1nc2ccccc2nc1N1CCCC1)S(=O)(=O)c1ccccc1` (stereo unspecified) reads -10.1%.
